High-throughput results as filed in PubChem BioAssay.
GCN5L2 inh: qHTS Assay for Inhibitors of GCN5L2; Histone acetyltransferase KAT2A (Homo sapiens), Q92830; GCN5L2 HAT assay, ThioGlo1 CoA-SH fluorescence; Potency, µM (doses to about 58.9 µM), inactives show at the top dose activity change, negative = inhibition, most hits filed as inhibitors; AID 504327, 2011; 390,000 tested, 0.21% active; note: potency is the fitted concentration of half-maximal effect; % is set by controls: 0 for no effect and ±100 for the full control effect
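Fluorescence readout, Ex340nm/Em540nm: ThioGlo1 (50uM final) reacts with free CoA thiol released as 20nM GCN5L2 acetylates H3(1-25) peptide (75uM) using acetyl-CoA (70uM). Compound and enzyme sat 15 min beforehand; 20 min room-temperature reaction.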
VDR inhibitor: Inhibitors of the vitamin D receptor (VDR): qHTS; Vitamin D3 receptor (Homo sapiens), P11473; VDR-SRC2-3 peptide fluorescence polarization, 2 h; Potency, µM, inactives show max response, negative = inhibition, hits mostly inhibitors; 400,000 tested, 0.93% active; note: potency is the fitted concentration of half-maximal effect; % is set by controls: 0 for no effect and ±100 for the full control effect
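Two reagent solutions held at 4 deg C in the dark were dispensed, compounds pinned at 23 nl, and the mixture incubated 2 h at room temperature. Read-out: fluorescence polarization of VDR–SRC2-3 peptide binding.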
Rango dissoc inh: qHTS Assay for Inhibitors of RanGTP induced Rango (Ran-regulated importin-beta cargo) - Importin beta complex dissociation | Snurportin-1 (Homo sapiens) + GTP-binding nuclear protein Ran (Homo sapiens) + Importin … | Biochemical FRET Rango-importin beta, RanGTP-induced dissociation | Potency, µM (highest dose often 46.1 µM), without a hit: top-dose activity change, negative = inhibition | 340,000 tested, 0.071% active | AID 540253, 2011; calls by dose curve; note: potency is the fitted concentration of half-maximal effect; % of control where 0% means no effect; nearly all actives have a fitted effect of over 45% in size
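Rango/importin beta premix (0.1/0.25 uM final), PBS + 1 mM DTT + 0.02% Tween-20 + 0.1% BSA; cpd 5 min RT; FRET pre-read; + RanGTP-RCC1 (0.6 uM Ran, 2 mM GTP, 0.2 uM RCC1); 45 min RT; FRET post-read, ex 430, em 486/530 nm.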
PI5P4Ka inh: qHTS for Inhibitors of phosphatidylinositol 5-phosphate 4-kinase (PI5P4K) | Phosphatidylinositol 5-phosphate 4-kinase type-2 alpha (Homo sapiens), P48426 | PI5P4Kalpha enzyme, ADP-Glo luminescence, 60 min; stronger effect = lower value | max response, % | 330,000 tested, 1.2% active; active = max response of -50% or lower; inconclusive = between -30% and -50%; inactive = -30% or higher; note: value at the top dose of about 77 µM; % is set by controls: 0 for no effect and ±100 for the full control effect
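Controls without substrate or without enzyme flank wells where PI5P4Kalpha converts substrate using 5 microM ATP (final). Incubation lasts 60 minutes at room temperature; ADP formed is read by ADP-Glo luminescence.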
Rango-impB inh: qHTS Assay for Inhibitors of Rango (Ran-regulated importin-beta cargo) - Importin beta complex formation; 340,000 tested, 0.031% active; Importin subunit beta-1 (Homo sapiens), Q14974; Rango CFP/YFP FRET sensor + importin beta, 45 min; AID 540263, 2011; Potency, µM (highest dose often 92.2 µM), for inactives: at the highest dose inhibition of complex formation; calls by dose curve;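 note: potency is the fitted concentration of half-maximal effect; 0% = DMSO wells and 100% = buffer wells lacking importin beta; nearly all actives have a fitted effect of over 15% in size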
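FRET biosensor (snurportin 1 IBB flanked by EYFP and cerulean), 50 nM, with compound 5 min, then 0.125 microM importin beta in PBS, 1 mM DTT, 0.02% Tween-20, 0.1% BSA. CFP/YFP ratio read after 45 min at room temperature; pre-read flags interference.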
PLK1 PBD block: qHTS for Inhibitors of PLK1-PDB (polo-like kinase 1 - polo-box domain): Primary Screen. Serine/threonine-protein kinase PLK1 (Homo sapiens), P53350. 360,000 tested, 2.8% active. Plk1 PBD binding of FITC phosphopeptide, fluorescence polarization. Potency, µM, for inactives: max response, negative = inhibition, hits mostly inhibitors; note: potency is the fitted concentration of half-maximal effect; series mostly up to about 57 µM; % is set by controls: 0 for no effect and ±100 for the full control effect; nearly all actives have a fitted effect of over 65% in size
Target sequence (P53350 whole entry, looked up, the tested form may be a part): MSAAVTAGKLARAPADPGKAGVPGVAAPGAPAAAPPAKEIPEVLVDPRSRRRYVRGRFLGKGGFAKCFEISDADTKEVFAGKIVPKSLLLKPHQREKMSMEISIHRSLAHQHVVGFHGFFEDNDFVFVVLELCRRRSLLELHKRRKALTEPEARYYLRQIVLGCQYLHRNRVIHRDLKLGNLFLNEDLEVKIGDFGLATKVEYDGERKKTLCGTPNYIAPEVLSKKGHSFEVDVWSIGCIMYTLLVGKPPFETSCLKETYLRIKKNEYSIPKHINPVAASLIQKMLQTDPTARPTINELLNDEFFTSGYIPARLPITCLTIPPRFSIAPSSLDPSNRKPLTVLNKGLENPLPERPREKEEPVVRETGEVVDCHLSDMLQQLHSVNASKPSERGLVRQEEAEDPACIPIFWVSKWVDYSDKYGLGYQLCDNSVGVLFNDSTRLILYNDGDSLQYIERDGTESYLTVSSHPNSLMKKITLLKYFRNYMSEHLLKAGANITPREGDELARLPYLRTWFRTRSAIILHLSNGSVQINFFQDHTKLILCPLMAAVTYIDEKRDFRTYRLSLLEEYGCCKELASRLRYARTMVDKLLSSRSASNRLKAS
The depositor's hits bear a star; [ ] = dose if it differs, or a comment. Sampled rows, rich in hits. Any-hit rate of the full collection: about 3.6%. Unless noted, calls come from the whole dose curve; as a rule, active = well fitted curve in the direction sought with a large enough effect; inconclusive = small, poorly fitted or top-dose-only effect, or another doubt; inactive = no such curve, though single readings can be large; an effect the other way counts as inactive or inconclusive.

What do the screens show for `CSC1=NCCN1C(=O)c1ccc(C)cc1`?
GCN5L2 inh: -2%; VDR inhibitor: -9%; Rango dissoc inh: 1%; PI5P4Ka inh: 1; Rango-impB inh: -2%; PLK1 PBD block: 2%

How did O=C(Nc1ccnc(=O)[nH]1)c1sc2ccccc2c1Cl do in these assays?
GCN5L2 inh: 1%; VDR inhibitor: -15%; Rango dissoc inh: 11%; PI5P4Ka inh: -14; Rango-impB inh: 0%; PLK1 PBD block: 27µM*

How did O=C(NCc1ccccc1)c1cccnc1 do in these assays?
GCN5L2 inh: -12%; VDR inhibitor: inconclusive; Rango dissoc inh: -11%; PI5P4Ka inh: -2; Rango-impB inh: 0%; PLK1 PBD block: -14%

Results for O=S(c1ccccc1)c1ccc2nnnn2n1 (stereo not drawn) ?
GCN5L2 inh: 1%

Results for O=C(O)CN1C(=O)/C(=C\c2cc(Br)ccc2OCc2ccc([N+](=O)[O-])cc2)SC1=S ?
GCN5L2 inh: -22%; VDR inhibitor: 35µM*; Rango dissoc inh: 1%; PI5P4Ka inh: -71*; Rango-impB inh: -1%; PLK1 PBD block: 21µM*

Results for CO[C@H]1C[C@@H]2CC[C@@H](C)[C@@](O)(O2)C(=O)C(=O)N2CCCC[C@H]2C(=O)O[C@H]([C@H](C)C[C@@H]2CC[C@@H](OCCO)[C@H](OC)C2)CC(=O)[C@H](C)/C=C(\C)[C@@H](O)[C@@H](OC)C(=O)[C@H](C)C[C@H](C)/C=C/C=C/C=C/1C ?
GCN5L2 inh: -20%; VDR inhibitor: inconclusive

How did COc1ccc(S(=O)(=O)Nc2ccc(Oc3ncccn3)c(Cl)c2)cc1 do in these assays?
GCN5L2 inh: 1%; VDR inhibitor: -23%; Rango dissoc inh: -10%; PI5P4Ka inh: inconclusive; Rango-impB inh: 1%; PLK1 PBD block: 5.3µM*

What do the screens show for `CN(C)c1nc(N)c(C#N)c(C#N)c1C#N`?
VDR inhibitor: -14%; Rango dissoc inh: -6%; PI5P4Ka inh: -3; Rango-impB inh: inconclusive; PLK1 PBD block: 27µM*

Results for CN(Cc1ccccc1)C(=O)COC(=O)c1ccc(=O)n(Cc2ccccc2)n1 ?
GCN5L2 inh: -5%; VDR inhibitor: 0%; Rango dissoc inh: 1%; PI5P4Ka inh: 4; Rango-impB inh: -1%; PLK1 PBD block: 0%

Results for Cc1occc1C(=O)NCc1cccc(CNC(=O)c2ccoc2C)c1 ?
GCN5L2 inh: -10%; VDR inhibitor: -6%; Rango dissoc inh: 27%; PI5P4Ka inh: -53*; Rango-impB inh: -3%; PLK1 PBD block: inconclusive

Results for COC(=O)COc1ccc(NC(=O)Cn2nc(-c3ccccc3)c3ccccc3c2=O)cc1 ?
GCN5L2 inh: -3%; VDR inhibitor: -28%; Rango dissoc inh: -1%; PI5P4Ka inh: 2; Rango-impB inh: 3%; PLK1 PBD block: 27µM*

Results for CCOC(=O)Cc1c(C)nc2c(-c3ccc(Cl)cc3)cnn2c1C ?
GCN5L2 inh: -8%; VDR inhibitor: -13%; Rango dissoc inh: 4%; PI5P4Ka inh: 10; Rango-impB inh: 4%; PLK1 PBD block: 19µM*

What do the screens show for `COc1cc(NC(=O)C2CCN(C(=O)c3sc4nc[nH]c(=O)c4c3C)CC2)cc(OC)c1OC`?
GCN5L2 inh: 0%; VDR inhibitor: -6%

Results for Cc1cc(=O)[nH]c(N/N=C/C2=C(N3CCOCC3)C(=C\c3ccc(Cl)cc3)/CC2)n1 ?
GCN5L2 inh: -5%; VDR inhibitor: 89µM*; Rango dissoc inh: inconclusive; PI5P4Ka inh: inconclusive; Rango-impB inh: inconclusive; PLK1 PBD block: inconclusive

Results for CCOC(=O)c1c(C)oc2c1c(C(c1ccncc1)N1CCOCC1)c(O)c1ccccc12 (stereo not drawn) ?
GCN5L2 inh: -27%; VDR inhibitor: inconclusive; Rango dissoc inh: 3%; PI5P4Ka inh: -22; Rango-impB inh: -3%; PLK1 PBD block: 11µM*

Results for CC(=O)c1ccc(NC(=O)C2CCC(CNS(=O)(=O)c3cccc4nsnc34)CC2)cc1 (stereo not drawn) ?
GCN5L2 inh: -3%; VDR inhibitor: -26%

How did CCn1cc(C(=O)N2CCN(c3ccc([N+](=O)[O-])cc3)CC2)c(=O)c2ccc(C)nc21 do in these assays?
GCN5L2 inh: -13%; VDR inhibitor: -2%; Rango dissoc inh: 5%; PI5P4Ka inh: -1; Rango-impB inh: 4%; PLK1 PBD block: -6%

Results for O=C(C=Cc1ccc(Cl)s1)c1ccc(Cl)s1 ?
VDR inhibitor: inconclusive; Rango dissoc inh: 22%; PI5P4Ka inh: 8; Rango-impB inh: 0%; PLK1 PBD block: -7%

What do the screens show for `Cc1cc(C)nc(NS(=O)(=O)c2ccc(N=Cc3c(C)[nH]n(-c4ccccc4)c3=O)cc2)n1`?
GCN5L2 inh: 29%; VDR inhibitor: inconclusive; Rango dissoc inh: -2%; PI5P4Ka inh: -9; Rango-impB inh: 7%; PLK1 PBD block: 27µM*

Results for CC1(C)Cc2c(cnn2-c2ccc(F)cc2)C(NC(=O)CCN2CCCC2=O)C1 (stereo not drawn) ?
GCN5L2 inh: -3%; VDR inhibitor: inconclusive; Rango dissoc inh: 18%; PI5P4Ka inh: inconclusive; Rango-impB inh: 4%; PLK1 PBD block: 3.4µM*

How did O=C(COc1ccccc1[N+](=O)[O-])Nc1cccc(C(=O)Nc2ccccc2C(=O)O)c1 do in these assays?
GCN5L2 inh: inconclusive; VDR inhibitor: -4%; Rango dissoc inh: -2%; PI5P4Ka inh: -63*; Rango-impB inh: 6%; PLK1 PBD block: -26%

What do the screens show for `CC(C)(C)C(=O)[C@@H]1[C@@H]2C(=O)N(c3ccc4c(c3)OCCO4)C(=O)[C@@H]2C2c3ccccc3C=CN21` (stereo partly drawn)?
GCN5L2 inh: inconclusive; VDR inhibitor: -14%; Rango dissoc inh: -6%; PI5P4Ka inh: -5; Rango-impB inh: 1%; PLK1 PBD block: 11µM*

How did CCOC(=O)Cn1c(=O)c2c(nc(N3CCOCC3)n2Cc2ccccc2)n(C)c1=O do in these assays?
GCN5L2 inh: -5%; VDR inhibitor: -6%

How did COc1ccc(NS(=O)(=O)c2ccc(N3CCOCC3)c(NC(=O)c3ccc(F)cc3)c2)cc1 do in these assays?
GCN5L2 inh: -6%; VDR inhibitor: -19%; Rango dissoc inh: 4%; PI5P4Ka inh: 2; Rango-impB inh: 3%; PLK1 PBD block: -1%

How did O=c1c2ccccc2sn1-c1ccc(Cl)cc1Cl do in these assays?
PI5P4Ka inh: -105*; PLK1 PBD block: 2.7µM*

Results for Cc1cccc(-c2cc(NC=O)c3ncc(-c4cccc(C(=O)N(C)C)c4)n3c2)c1 ?
PI5P4Ka inh: inconclusive; PLK1 PBD block: -29%

What do the screens show for `COc1ccc2cnnc(SCC(=O)Nc3ccc(C(C)=O)cc3)c2c1OC`?
GCN5L2 inh: -2%; VDR inhibitor: -9%; Rango dissoc inh: 15%; PI5P4Ka inh: -4; Rango-impB inh: 2%; PLK1 PBD block: -1%

How did COc1ccc(NC(=O)CSc2nc3c(oc4ccccc43)c(=O)n2-c2ccccc2)cc1OC do in these assays?
GCN5L2 inh: 1%; VDR inhibitor: -27%
